Measurements taken from PubChem BioAssay (Tox21).
Values joined by “and” are separate entries in the source; they are usually repeats but may differ in a detail not shown here. Identical values can stand only once. Records with an inconclusive call do not appear. Entries that show only a call come without a potency. Some structures have more than one record in an assay (separate samples or runs), and their calls can disagree. Active and inactive are the calls of the source. Unless noted, the call rests on the fitted dose curve.

Assays:
[1] = Nuclear factor erythroid 2-related factor 2/antioxidant responsive element (Nrf2/ARE) small molecule agonists: qHTS cell viability counter screen in human keratinocytes (AID 1919968; active means well fitted curve in the direction sought with a large enough effect in the repeat runs; an effect the other way counts as inactive or inconclusive; further: nearly all actives have a fitted effect of over 55% in size)
In short: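 CellTiter-Fluor fluorescence, read 1 h after reagent, gave viability in the same wells as the ARE-luciferase assay. KeratinoSens cells (1,500/well) had 23 h compound exposure at 37 C/5% CO2 following 5 h plating.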

[2] = Nuclear factor erythroid 2-related factor 2/antioxidant responsive element (Nrf2/ARE) small molecule agonists: luciferase reporter gene qHTS assay in human keratinocytes (AID 1919969); further: nearly all actives have a fitted effect of over 35% in size; further: potency means the concentration at half of the fitted maximal effect
[3] = molecular target: Gonadotropin-releasing hormone receptor (Homo sapiens) (UniProt P30968); experiment: Human gonadotropin-releasing hormone receptor (GnRHR) small molecule agonists, calcium flux assay in GnRHR-HEK293 cells (AID 1920063); further: nearly all actives have a fitted effect of over 35% in size
Gonadotropin-releasing hormone receptor (Homo sapiens), sequence (P30968 whole entry, looked up): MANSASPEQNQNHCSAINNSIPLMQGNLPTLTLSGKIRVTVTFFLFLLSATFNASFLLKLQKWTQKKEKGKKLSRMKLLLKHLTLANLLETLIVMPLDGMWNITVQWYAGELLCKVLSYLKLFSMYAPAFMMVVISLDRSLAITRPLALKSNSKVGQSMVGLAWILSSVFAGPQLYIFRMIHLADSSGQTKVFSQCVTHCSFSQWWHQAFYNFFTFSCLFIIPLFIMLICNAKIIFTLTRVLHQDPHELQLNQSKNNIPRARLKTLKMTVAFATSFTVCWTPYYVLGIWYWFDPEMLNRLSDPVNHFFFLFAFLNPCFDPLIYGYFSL
In short: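 Agonist mode: compounds at 15 concentrations, in triplicate, went onto calcium dye-loaded GnRHR-HEK293 cells. Intracellular calcium was then followed as 480/540 nm fluorescence at 1 s intervals over 3 min.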

[4] = molecular target: KiSS-1 receptor (Homo sapiens) (UniProt Q969F8); experiment: Human kisspeptin (KISS1R) small molecule agonists, calcium flux assay in KISS1R-HEK293 cells (AID 1920064; active means well fitted curve in the direction sought with a large enough effect in the repeat runs; an effect the other way counts as inactive or inconclusive)
KiSS-1 receptor (Homo sapiens), sequence (Q969F8 whole entry, looked up): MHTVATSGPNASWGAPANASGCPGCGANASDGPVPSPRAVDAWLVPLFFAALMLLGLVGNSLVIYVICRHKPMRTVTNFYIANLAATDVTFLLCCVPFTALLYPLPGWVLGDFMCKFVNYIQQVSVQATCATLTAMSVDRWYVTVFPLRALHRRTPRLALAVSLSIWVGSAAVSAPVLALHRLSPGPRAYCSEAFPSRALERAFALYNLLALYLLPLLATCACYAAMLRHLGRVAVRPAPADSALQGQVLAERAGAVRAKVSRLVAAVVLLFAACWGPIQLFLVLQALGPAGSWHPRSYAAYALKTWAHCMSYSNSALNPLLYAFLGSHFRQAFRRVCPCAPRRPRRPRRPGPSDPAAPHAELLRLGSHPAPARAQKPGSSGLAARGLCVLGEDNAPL
In short: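 Agonist mode: intracellular calcium rise tracked at 1 s intervals over 3 min (480/540 nm) immediately after compound addition to dye-loaded KISS1R-HEK293 stable cells. Each compound tested at 15 concentrations in triplicate.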

[5] = G protein-coupled receptor (GPCR) small molecule agonists, calcium flux assay: HEK293 wild type cell line counter screen (AID 1920065)
In short: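 Calcium flux counter screen: compound added in agonist mode at 15 concentrations in triplicate to dye-loaded parental HEK293 cells. Fluorescence (480/540) read kinetically for 3 min; ATP served as positive control.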

[6] = p53 small molecule agonists, cell-based qHTS assay with human liver microsomes (AID 1963577)
In short: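 Fluorescence of the beta-lactamase reporter in p53RE-bla cells, detected with LiveBLAzer substrate (2 h, room temperature, dark), served as the read-out after 16 h compound exposure at 37 C with human liver microsomes and NADPH, each 0.5 mg/mL final.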

[7] = p53 small molecule agonists, cell-based qHTS assay with rat liver microsomes (AID 1963578)
In short: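 Cells carrying a p53 response element–beta-lactamase reporter were plated and rested 5 h, then dosed with compound in DMSO plus rat liver microsomes and NADPH, each at 0.5 mg/mL final. After 16 h at 37 C, LiveBLAzer substrate was added for 2 h.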

[8] = p53 small molecule agonists, cell-based qHTS assay with human liver microsomes: qHTS cell viability counter screen (AID 1963579); further: nearly all actives have a fitted effect of over 45% in size
In short: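 Cytotoxicity counter screen: p53RE-bla, 4,000 cells/well; 5 h settle, 37 C/5% CO2; cpd + HLM 0.5 mg/mL + NADPH 0.5 mg/mL (final); 16 h, 37 C; CellTiter-Glo, 30 min RT, luminescence.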

[9] = p53 small molecule agonists, cell-based qHTS assay with rat liver microsomes: qHTS cell viability counter screen (AID 1963580); further: nearly all actives have a fitted effect of over 45% in size
In short: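 After the beta-lactamase ratio was read, CellTiter-Glo was added to the same wells and luminescence measured at 30 min; cells had been treated 16 h at 37 C with compounds, rat liver microsomes and NADPH (0.5 mg/mL final each).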

[10] = p53 small molecule agonists, cell-based qHTS assay: qHTS cell viability counter screen (AID 1963581); further: nearly all actives have a fitted effect of over 45% in size; further: potency means the concentration at half of the fitted maximal effect
In short: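 Counter screen read by CellTiter-Glo luminescence (ATP content, 30 min at room temperature), run in the same wells as the beta-lactamase reporter read. HCT-116 p53RE-bla cells saw compounds for 16 h at 37 C.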

[11] = p53 small molecule agonists, cell-based qHTS assay (AID 1963582; active means well fitted activation curve with a large enough effect in the signal ratio in the repeat runs, not every such curve was filed as active; the % refers to the signal ratio)
In short: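 Read-out is beta-lactamase FRET fluorescence after 2 h at room temperature with LiveBLAzer B/G substrate. p53 response element-bla cells were treated 16 h at 37 C with compounds in DMSO, added 5 h after seeding.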

[12] = molecular target: 5-hydroxytryptamine receptor 2A (Homo sapiens) (UniProt P28223); experiment: 5-hydroxytryptamine receptor 2A (HTR2A) small molecule antagonists, cell-based qHTS assay (AID 1963586); further: nearly all actives have a fitted effect of over 45% in size; further: potency means the concentration at half of the fitted maximal effect
5-hydroxytryptamine receptor 2A (Homo sapiens), sequence (P28223 whole entry, looked up): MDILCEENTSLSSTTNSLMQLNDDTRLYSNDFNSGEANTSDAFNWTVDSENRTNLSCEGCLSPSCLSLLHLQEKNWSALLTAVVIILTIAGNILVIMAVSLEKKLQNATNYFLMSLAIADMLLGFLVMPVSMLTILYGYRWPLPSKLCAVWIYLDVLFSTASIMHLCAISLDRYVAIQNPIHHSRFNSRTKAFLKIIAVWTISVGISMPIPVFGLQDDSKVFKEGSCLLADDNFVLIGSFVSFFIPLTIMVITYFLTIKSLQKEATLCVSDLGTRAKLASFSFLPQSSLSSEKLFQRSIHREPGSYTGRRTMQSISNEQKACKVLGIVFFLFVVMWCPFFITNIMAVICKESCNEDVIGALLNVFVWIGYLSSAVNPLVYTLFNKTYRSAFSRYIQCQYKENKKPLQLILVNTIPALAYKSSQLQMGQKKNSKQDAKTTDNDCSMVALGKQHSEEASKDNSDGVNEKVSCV
In short: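 CHO cells stably expressing human HTR2A were plated for 18 h at 37 C, then loaded with calcium dye for 1 h. Compounds were preincubated 5 min at room temperature before DOI (4 nM solution) was added. Kinetic fluorescence was read for 3 min.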

[13] = molecular target: 5-hydroxytryptamine receptor 2A (Homo sapiens) (UniProt P28223); experiment: 5-hydroxytryptamine receptor 2A (HTR2A) small molecule agonists, cell-based qHTS assay (AID 1963587); further: nearly all actives have a fitted effect of over 30% in size
In short: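 CHO cells stably expressing human HTR2A, plated 18 h, loaded with calcium dye 1 h at 37 C. Agonist mode: compounds added and intracellular calcium fluorescence recorded kinetically for 2 min at 1 sec intervals.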

[14] = molecular target: Muscarinic acetylcholine receptor M1 (Homo sapiens) (UniProt P11229); experiment: Cholinergic receptor muscarinic 1 (CHRM1) small molecule antagonists, cell-based qHTS assay (AID 1963588); further: nearly all actives have a fitted effect of over 40% in size
Muscarinic acetylcholine receptor M1 (Homo sapiens), sequence (P11229 whole entry, looked up): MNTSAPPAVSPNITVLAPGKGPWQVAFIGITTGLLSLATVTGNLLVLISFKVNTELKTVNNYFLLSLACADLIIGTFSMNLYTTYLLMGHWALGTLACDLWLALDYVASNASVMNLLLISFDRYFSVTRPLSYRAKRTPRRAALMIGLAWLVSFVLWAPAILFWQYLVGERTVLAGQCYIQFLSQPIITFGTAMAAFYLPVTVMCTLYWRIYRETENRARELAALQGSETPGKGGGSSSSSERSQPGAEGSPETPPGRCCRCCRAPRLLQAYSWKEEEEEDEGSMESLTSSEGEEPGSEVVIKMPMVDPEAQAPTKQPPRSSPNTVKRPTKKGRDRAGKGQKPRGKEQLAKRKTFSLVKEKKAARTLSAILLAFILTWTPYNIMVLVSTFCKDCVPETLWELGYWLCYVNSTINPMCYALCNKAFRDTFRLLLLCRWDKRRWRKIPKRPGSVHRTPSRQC
In short: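 Compounds were tested at 15 concentrations in three independent runs. Dye-loaded CHRM1-CHO cells were exposed 5 min at room temperature before stimulation by acetylcholine added at 50nM. Intracellular calcium was read kinetically on FDSS for 3 min.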

[15] = molecular target: Muscarinic acetylcholine receptor M1 (Homo sapiens) (UniProt P11229); experiment: Cholinergic receptor muscarinic 1 (CHRM1) small molecule agonists, cell-based qHTS assay (AID 1963589); further: nearly all actives have a fitted effect of over 35% in size
In short: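 Agonist-mode calcium-flux screen: compounds at 15 concentrations, three independent runs, were pin-transferred onto dye-loaded human CHRM1-CHO cells. Fluorescence was then recorded kinetically every second over minutes.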

[16] = cAMP Responsive Elements (CRE) small molecule agonists, cell-based qHTS assay (AID 1963590)
In short: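 Agonist mode: compound added to CRE-bla HEK 293T cells (2,000/well, 18 h after plating) for 3 h at 37 C/5% CO2. Reporter activity detected via FRET beta-lactamase substrate, 2 h room-temperature loading.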

[17] = cAMP Responsive Elements (CRE) small molecule antagonists, cell-based qHTS assay (AID 1963591; active means well fitted inhibition curve with a large enough effect in the signal ratio in the repeat runs, not every such curve was filed as active; the % refers to the signal ratio)
In short: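 Antagonist mode: compounds are added alongside the adenylyl cyclase activator NKH477 (0.25 uM final) to CRE-bla HEK293T cells for 3 h. LiveBLAzer FRET substrate, 2 h at room temperature, reports bla expression.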

[18] = molecular target: Beta-2 adrenergic receptor (Homo sapiens) (UniProt P07550); experiment: Adrenergic beta2 receptor (ADRB2) small molecule antagonists, cell-based qHTS assay (AID 1963592); further: nearly all actives have a fitted effect of over 50% in size; further: potency means the concentration at half of the fitted maximal effect
Beta-2 adrenergic receptor (Homo sapiens), sequence (P07550 whole entry, looked up): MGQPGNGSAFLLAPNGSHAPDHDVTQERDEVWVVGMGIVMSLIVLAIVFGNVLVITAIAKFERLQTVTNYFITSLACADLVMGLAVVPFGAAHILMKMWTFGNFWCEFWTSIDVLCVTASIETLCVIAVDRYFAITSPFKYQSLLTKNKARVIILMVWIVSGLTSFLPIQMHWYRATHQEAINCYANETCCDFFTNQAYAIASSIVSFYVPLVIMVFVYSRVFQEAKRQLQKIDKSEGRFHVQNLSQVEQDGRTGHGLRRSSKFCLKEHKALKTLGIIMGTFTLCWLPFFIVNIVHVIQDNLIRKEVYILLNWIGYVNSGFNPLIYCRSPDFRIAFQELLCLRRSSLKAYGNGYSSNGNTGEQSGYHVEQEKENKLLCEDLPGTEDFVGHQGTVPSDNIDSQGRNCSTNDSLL
In short: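 Assay format: CHO-ADRB2 cells, 18-20hr seeding at 37C/5% CO2, then compound plus 1nM isoproterenol agonist mix for 0.5hr RT. Homogeneous time-resolved fluorescence cAMP detection after 1hr, expressed as 665/615 nm ratio.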

[19] = molecular target: D(2) dopamine receptor (Homo sapiens) (UniProt P14416); experiment: Dopamine D2 receptor (DRD2) small molecule agonists, cell-based qHTS assay (AID 1963594); further: nearly all actives have a fitted effect of over 35% in size
D(2) dopamine receptor (Homo sapiens), sequence (P14416 whole entry, looked up): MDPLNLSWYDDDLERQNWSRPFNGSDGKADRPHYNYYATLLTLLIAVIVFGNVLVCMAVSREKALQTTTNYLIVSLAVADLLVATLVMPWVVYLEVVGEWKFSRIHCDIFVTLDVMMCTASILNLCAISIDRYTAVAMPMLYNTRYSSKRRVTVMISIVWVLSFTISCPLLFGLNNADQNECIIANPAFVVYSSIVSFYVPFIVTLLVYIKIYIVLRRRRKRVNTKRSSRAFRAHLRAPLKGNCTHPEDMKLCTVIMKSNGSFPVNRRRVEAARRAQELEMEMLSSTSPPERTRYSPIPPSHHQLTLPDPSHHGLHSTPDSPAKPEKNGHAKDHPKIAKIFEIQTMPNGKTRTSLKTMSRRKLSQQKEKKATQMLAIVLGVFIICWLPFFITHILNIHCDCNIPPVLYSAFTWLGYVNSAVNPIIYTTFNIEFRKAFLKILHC
In short: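 HEK293 cells stably expressing human DRD2, pre-treated with PDE inhibitor Ro20-1724 (0.1 mM final) and compound 10 min at room temperature, then stimulated with NKH477 (200nM […]) for 30 min. cAMP read by HTRF (665/620 nm).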

[20] = molecular target: D(2) dopamine receptor (Homo sapiens) (UniProt P14416); experiment: Dopamine D2 receptor (DRD2) small molecule antagonists, cell-based qHTS assay (AID 1963595; active means well fitted inhibition curve with a large enough effect in the signal ratio in the repeat runs, with a control signal flat; the % refers to the signal ratio)
In short: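 HTRF cAMP read-out at 665 and 620 nm emission (340 nm excitation). Antagonist mode: compounds were tested against 12 nM quinpirole in DRD2-HEK293 cells, with 200 nM NKH477 raising cAMP and 0.1 mM Ro20-1724 blocking its breakdown.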

Row | Compound | Potency [1] | Potency [2] | Potency [3] | Potency [4] | Potency [5] | Potency [6] | Potency [7] | Potency [8] | Potency [9] | Potency [10] | Potency [11] | Potency [12] | Potency [13] | Potency [14] | Potency [15] | Potency [16] | Potency [17] | Potency [18] | Potency [19] | Potency [20]
1 | Cc1occc1SSc1ccoc1C | inactive | 61.1 µM (active) | inactive | inactive | inactive | inactive | inactive | inactive | inactive | inactive | inactive | inactive | inactive | inactive | inactive | inactive | inactive | inactive | inactive | 
2 | CS(C)(=O)=O | inactive | inactive | inactive | inactive | inactive | inactive | inactive | inactive | inactive | inactive | inactive | inactive | inactive | inactive | inactive | inactive | inactive | inactive |  | inactive
3 | NNS(=O)(=O)c1ccc(Oc2ccc(S(=O)(=O)NN)cc2)cc1 | inactive | inactive | inactive | inactive | inactive | inactive | inactive | inactive | inactive | inactive | inactive | inactive | inactive | inactive | inactive | inactive | inactive | inactive | inactive | inactive
4 | CC(C)COC(=O)c1ccccc1O | inactive | inactive | inactive | inactive | inactive | inactive | inactive | inactive | inactive | inactive | inactive | inactive | inactive | inactive | inactive | inactive | inactive | inactive | inactive | inactive
5 | CCCCOCCOCCOCCO | inactive | inactive | inactive | inactive | inactive | inactive | inactive | inactive | inactive | inactive | inactive | inactive | inactive | inactive | inactive | inactive | inactive | 30.3 µM (active) and inactive | inactive | inactive
6 | CC(C)(C)c1nnc(NS(=O)(=O)c2ccc(N)cc2)s1 | inactive | inactive | inactive | inactive | inactive | inactive | inactive | inactive | inactive | inactive | inactive | 7.29 µM (active) | inactive | inactive | inactive | inactive | inactive | inactive |  | inactive
7 | Nc1cc([N+](=O)[O-])ccc1O | inactive | inactive | inactive | inactive | inactive | inactive | inactive | inactive | inactive | inactive and 362 nM (active) | inactive | inactive | inactive | inactive | inactive | inactive | inactive | inactive | inactive | inactive
8 | Cn1cc(S(C)=O)c(=O)c2ccc(F)cc21 (configuration not stated) | inactive | inactive | inactive | inactive | inactive | inactive | inactive | inactive | inactive | inactive | inactive | inactive | inactive | inactive | inactive | inactive | inactive | inactive |  | inactive
9 | N[C@H]1C(O)O[C@H](CO)[C@@H](O)[C@@H]1O (some centres not stated) | inactive | inactive | inactive | inactive | inactive | inactive | inactive | inactive | inactive | inactive | inactive | inactive | inactive | inactive | inactive | inactive | inactive | inactive |  | inactive
10 | CC(C)CCCCOC(=O)c1ccccc1C(=O)OCCCCC(C)C | inactive | inactive | inactive | inactive | inactive | inactive | inactive | inactive | inactive | inactive | inactive | inactive | inactive | inactive | inactive | inactive | inactive | inactive |  | inactive
11 | OCCc1ccccn1 | inactive | inactive | inactive | inactive | inactive | inactive | inactive | inactive | inactive | inactive | inactive | inactive | inactive | inactive | inactive | inactive | inactive | inactive | inactive | 
12 | CCCCc1ccc2cccc(S(=O)(=O)O)c2c1 | inactive | inactive | inactive | inactive | inactive | inactive | inactive | inactive | inactive | inactive | inactive | inactive | inactive | inactive | inactive | inactive | inactive | inactive | inactive | inactive
13 | C=C[Si](OC(=C)C)(OC(=C)C)OC(=C)C | inactive | inactive | inactive | inactive | inactive | inactive | inactive | inactive | inactive | inactive | inactive | inactive | inactive | inactive | inactive | inactive | inactive | inactive | inactive | inactive
14 | CC1=NN(c2ccc(S(=O)(=O)O)cc2)C(=O)C1 | inactive | inactive | inactive | inactive | inactive | inactive | inactive | inactive | inactive | inactive | inactive | inactive | inactive | inactive | inactive | inactive | inactive | inactive |  | inactive
